# Eya2 phos inh: qHTS Assay for Inhibitors of the Phosphatase Activity of Eya2. AID 488837, 2010. recombinant Eya2, OMFP fluorescence dephosphorylation (OMFP is methylfluorescein phosphate). Protein phosphatase EYA2 (Homo sapiens), O00167. Potency, µM (doses to about 76.9 µM), without a hit: at the top dose activity, negative = inhibition, usual class: inhibitors. hit rate 0.006% among 330,000; further: potency means the concentration at half of the fitted maximal effect; on the % scale 0 is the no-effect control and ±100 the full control effect
#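 Eya2 protein (added as 0.2 uM solution) was preincubated with compound for 10 min at ambient temperature in 50 mM HEPES pH 7.5, 50 mM NaCl, 5 uM MgCl2, 0.05% BSA, 1 mM DTT. OMFP (added at 50 uM) then reacted 10 min; fluorescence read at 485/525 nm.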
# D1 ag: Allosteric Agonists of the Human D1 Dopamine Receptor: qHTS; hit rate 1% among 360,000; D(1A) dopamine receptor (Homo sapiens), P21728; AID 504660, 2011; HEK293 T-REx D1 cells, calcium flux, agonist mode; activation, % at 2 µM; in the data active means activation above about 30%; further: 0% is about no effect
# Target sequence (P21728 whole entry, looked up): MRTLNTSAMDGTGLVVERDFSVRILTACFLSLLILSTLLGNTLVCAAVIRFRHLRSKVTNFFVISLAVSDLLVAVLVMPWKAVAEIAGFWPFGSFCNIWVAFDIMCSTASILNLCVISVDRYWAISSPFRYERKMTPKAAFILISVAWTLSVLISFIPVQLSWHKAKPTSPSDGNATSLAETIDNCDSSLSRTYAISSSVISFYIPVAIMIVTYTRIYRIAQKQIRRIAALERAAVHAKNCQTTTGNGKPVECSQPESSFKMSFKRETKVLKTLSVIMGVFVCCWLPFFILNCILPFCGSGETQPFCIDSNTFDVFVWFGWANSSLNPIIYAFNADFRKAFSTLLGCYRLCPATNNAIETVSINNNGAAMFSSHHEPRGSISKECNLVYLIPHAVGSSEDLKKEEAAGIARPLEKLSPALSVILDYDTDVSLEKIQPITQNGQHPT
#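 Agonism was scored from calcium flux recorded over 180 s (1 read/s) after pintool compound addition, following a 10-cycle baseline. Cells were inducible force-coupled HEK293 TREx D1, plated overnight at 30 C and loaded with no-wash calcium dye.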
# D1 antag: Antagonist of Human D 1 Dopamine Receptor: qHTS; D(1A) dopamine receptor (Homo sapiens), P21728; HEK293 TREx D1 cells, calcium flux, dopamine EC80; hits give low values; activity change, negative = inhibition, % at 10 µM; hit rate 3.2% among 360,000; in the data active means activity change below about -30%; further: on the % scale 0 is the no-effect control and ±100 the full control effect
#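 HEK293 T-REx cells expressing inducible, force-coupled D1 receptor; no-wash Ca dye, 30–90 min RT. Cmpd → 180 s read at 1 Hz → EC80 DA → 180 s read.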
# USP2a block: qHTS Assay for Inhibitors of Ubiquitin-specific Protease USP2a Using CHOP2 as the Reporter; hit rate 0.01% among 330,000; Potency, µM (top dose mostly 38.3 µM), inactives show at the highest dose activity change, negative = inhibition, actives largely listed as inhibitors; Ubiquitin carboxyl-terminal hydrolase 2 (Homo sapiens), O75604; USP2 core, Ub-CHOP2 coupled fluorogenic reporter, 485/531; AID 463254, 2010;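 further: potency means the concentration at half of the fitted maximal effect; plate controls were DMSO wells for no effect and full inhibition by NEM control for full effect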
#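 Cell-free coupled assay: 10nM USP2 core preincubated 30min RT with compound in Tris-HCl pH 8.0/CaCl2/CHAPS buffer, then 25nM Ub-CHOP2 and 25nM reporter substrate; fluorescence (Ex 485/Em 531) read after 60min RT, normalized to NEM inhibition, concentration-response curves fitted.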
# D1 potentiator: Potentiators of Human D1 Dopamine Receptor: qHTS | HEK293 TREx D1 cells, calcium flux, dopamine EC20 potentiation | AID 504651, 2011 | hit rate 0.036% among 360,000 | potentiation, % at 10 µM | D(1A) dopamine receptor (Homo sapiens), P21728; in the data active means potentiation above about 30%; further: 0% is about no effect
# GALK inhibitor: qHTS Assay for Inhibitors of Human Galactokinase (GALK). P51570. Purified GALK, Kinase-Glo residual ATP luminescence. Potency, µM (titrated, usually from 57.5 µM), for the others: top-dose activity change, negative = inhibition, hits mostly inhibitors. hit rate 0.007% among 270,000; further: potency means the concentration at half of the fitted maximal effect; on the % scale 0 is the no-effect control and ±100 the full control effect
#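 Galactose (100 uM) and ATP (35 uM) were turned over by 5 nM GALK for 1 h at RT. Kinase-Glo Plus then converted the remaining ATP into a luminescent signal.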
# * hit, by the source's call; ? = inconclusive; nt = no result shown; ! = a repeat was not active; [ ] = another dose, or the depositor's remark. This is a sample that favours compounds with a hit; in the whole collection about 3.9% have one here. Unless noted, the call rests on the fitted dose curve; in most records, active means well fitted inhibition curve with a large enough effect; inconclusive means small, poorly fitted or top-dose-only effect, or effect the other way; inactive means flat fitted curve, though single readings scatter.
SMILES,Eya2 phos inh,D1 ag,D1 antag,USP2a block,D1 potentiator,GALK inhibitor
COc1ccc(NC(=O)C2CCN(c3cnccn3)CC2)cc1Cl,12.1%,5.0,-58.0*!,0.3%,-5.7,0.2%
Cc1c(C(=O)NCc2ccccc2CN2CCCC2)oc2ccc(F)cc12,-3.0%,5.5,-32.5*,3.6%,nt,nt
C#CCOCCOCCOCCNc1nc(N2CCN(C(=O)CCCCCCCCCCNC(=O)[C@@H](CCC(=O)O)n3cc(CCCCCN)nn3)CC2)nc(N2CCN(C(=O)CCCCCCCCCCNC(=O)[C@H]([C@@H](C)CC)n3cc(CCCCCN)nn3)CC2)n1,?,19.0,54.3,?,36.9*,nt
CN1CCN(C2Cc3ccccc3Sc3ccc(Cl)cc32)CC1 (configuration not stated),-10.6%,7.2,-105.2*,3.6%,-5.6,nt
O=C(COC(=O)C1CC1)Nc1ccc(Oc2ccccc2)cc1,11.2%[15.4 µM],4.2,-35.3*,0.8%,-6.7,0.7%
CCN1CCSc2ccc(C(=O)NC(C)c3ccccc3)cc21 (configuration not stated),nt,3.3,2.4,nt,-4.7,nt
CCOc1ccc(NC(=O)NCCN2CCN(c3ccccc3F)CC2)cc1,2.4%,4.2,-60.8*!,8.6%,-23.0,-1.4%
CCN1C(=O)c2ccccc2S(=O)c2ccc(C(=O)N3CCN(c4cc(Cl)ccc4C)CC3)cc21 (configuration not stated),nt,4.0,-16.2,nt,-5.0,nt
COCCNCCCCOc1ccc(Br)cc1C,-0.8%,11.3,-16.7,1.4%,-8.4,0.5%
CNC(=S)N(Cc1ccc(OC)cc1)C1CC(=O)N(c2ccc(OC)cc2)C1=O (configuration not stated),2.3%,3.9,-36.3*,-5.7%,-2.2,-0.2%
O=C(CCc1ccccc1)NNC(=O)Nc1ccccc1,-1.6%,2.6,1.9,3.2%,1.4,0.3%
Brc1ccc(COc2ncnc3ccccc23)cc1,-12.5%,1.2,-14.5,-0.6%,-1.4,-0.4%
COc1ccccc1CN1CCC(CNC(=O)c2cnn(-c3ccc(Cl)cc3)c2C2CCN(C(=O)OC(C)(C)C)CC2)CC1,nt,31.2*,-0.8,nt,-5.9,nt
CC(C)(C)NC(=O)Cn1cc(S(=O)(=O)Cc2ccc(F)cc2)c2ccccc21,nt,1.7,6.2,nt,-1.2,nt
Cc1ccc(NC(=O)CC2=NC(=O)C(CC(=O)Nc3ccccc3F)S2)cc1 (configuration not stated),-8.3%,0.7,-49.8*,-1.0%,-4.8,9.2%
COc1ccc(NC(=O)CCCn2nc(C)c3c(C)n(-c4ccccc4)nc3c2=O)cc1OC,-6.3%,-0.2,-52.6*,5.6%,-2.4,0.2%
CCn1cc(/C=C(\NC(=O)c2ccccc2F)C(=O)N2CCOCC2)c2ccccc21,5.6%,-0.4,-34.2*,-1.9%,-6.5,3.3%
CCc1c(C)nc(SCc2nc(-c3ccccc3)no2)[nH]c1=O,nt,4.7,-17.3,nt,-3.3,nt
CC(C)c1ccc(NC(=O)c2ccc3c(c2)CCCN3S(C)(=O)=O)cc1,nt,-1.1,-13.4,nt,2.5,nt
COc1ccc(CNCCC(c2ccc(OC(C)C)cc2)C(C)C)cc1OC (configuration not stated),-14.2%,35.4*,30.0,-0.6%,2.2,-0.7%
CCOC(=O)c1ccc(NC(=O)Cn2cc(C(=O)c3ccc(Cl)cc3)c(=O)c3ccc(C)nc32)cc1,nt,8.1,-2.6,nt,-2.8,nt
COc1ccc(Cl)cc1NC(=O)C1CCN(c2ncnc3c2nc2n3CCCCC2)CC1,nt,-0.8,-9.5,nt,0.9,nt
O=C(NCc1ccccc1Cl)c1ccc(Cn2c(SCc3ccccc3)nc3cccnc32)cc1,nt,8.2,0.7,nt,1.6,nt
COc1cc(NC(=O)CSc2nc3nc(C)c(Cc4ccccc4Cl)c(C)n3n2)cc(OC)c1,nt,-4.1,6.3,nt,0.8,nt
CCOC(=O)c1ccc(N2N=C(C)/C(=C/C=C/c3ccco3)C2=O)cc1,-1.4%,-3.4,-1.8,-5.2%,-5.2,-1.4%
SMILES,Eya2 phos inh,D1 ag,D1 antag,USP2a block,D1 potentiator,GALK inhibitor
CC(C)CC(=O)NC(Nc1ccccc1F)C(Cl)(Cl)Cl (configuration not stated),-4.6%,3.5,-2.5,-1.1%,5.7,1.6%
CCN1CCN(Cc2cccc(Oc3ccc(Cl)cc3)c2)CC1,-10.0%,19.3,-64.5*,-3.8%,-2.0,-0.1%
O=C(O)CCC(=O)N1CC=C(c2ccccc2)CC1,16.2%,2.4,2.2,1.9%,-4.2,0.2%
O=C(NCCc1ccc(F)cc1)C(=O)NCC(c1cccs1)S(=O)(=O)c1cccs1 (configuration not stated),nt,42.0*,nt,nt,-2.5,nt
COc1ccc(C(=O)CC(=O)C(=O)Nc2c(C)cccc2C)cc1,-4.3%,1.4,-8.9,-1.7%,-10.6,-0.1%
COc1ccc(COc2ncnc3ccc(Br)cc23)cc1F,-9.7%,3.8,18.7,2.6%,31.7*,-2.6%
COc1ccc(OC(=O)c2cccnc2)cc1,15.8%,0.4,6.1,2.0%,-1.6,2.2%
COc1ccccc1NS(=O)(=O)c1ccc(-c2cnc(C3CC3)o2)cc1,3.8%,10.3,-24.9,-0.2%,-2.4,0.5%
Cn1nnnc1SCCCNCc1cc(Cl)ccc1OCc1ccccc1,nt,40.1*,-25.6,nt,-1.4,nt
COc1cccc(NC(=O)CN(C)C(=O)c2ccccn2)c1,8.9%,nt,nt,-0.1%,nt,nt
Cc1ccc(-n2c(=S)[nH]c3[nH]ncc3c2=O)cc1,-1.5%,3.2,-30.6*,1.3%,-3.6,-0.9%
CCOC(=O)C1CCCN(Cc2cn3c(-c4ccc(Br)cc4)nnc3s2)C1 (configuration not stated),nt,0.8,24.1,nt,-5.0,nt
CC(C)c1ccc(NS(=O)(=O)c2ccc3c(c2)NC(=O)CO3)cc1,5.7%,7.8,4.7,2.5%,7.7,-0.1%
Cc1ccc(C)c(NC(=O)c2cc(S(=O)(=O)N3CCCCC3)ccc2N2CCOCC2)c1,-11.2%,4.0,0.3,2.3%,-11.0,nt

# Screens deposited in PubChem BioAssay by National Center for Advancing Translational Sciences (NCATS).
